This is a sample that favours compounds with a hit; in the whole collection about 4.1% have one here.
DAX1 inh-1: blocks DAX1 repression of SF-1 activated StAR promoter; HEK293T StAR-luciferase reporter, SF-1/DAX-1 repression relief; inhibition, % at 6.8 µM; hit rate 1.1% among 370,000; AID 652010;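 active means inhibition above the mean over all tested compounds plus 3 SD, cut at about 3.6% in these data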;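 further: 0% = DAX-1 cells with DMSO and 100% = cells lacking DAX-1 with DMSO; higher inhibition means more luminescence from relief of DAX-1 repression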
hgDAF-12 ag: activates the H. glycines DAF-12 receptor ligand-binding domain; hit rate 1.8% among 370,000; HEK293 GAL4-hgDAF12 UAS-luciferase reporter, agonist luminescence; normalized to butyrate control; activation, % at 6.8 µM;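 active means activation above a cutoff set at the mean of all screened compounds plus 3 SD, cut at about 10% in these data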;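 further: 0% = DMSO wells and 100% = sodium butyrate wells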
ssDAF-12 act: S. stercoralis DAF-12 activation, primary screen; hit rate 1% among 370,000; HEK293 ssDAF-12/GRIP1 lit1-tk-luc reporter, luminescence; % of 3 µM dafachronic acid response; activation, % at 6.8 µM;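 active means activation above the mean over all tested compounds plus 3 SD, cut at about 0.9% in these data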;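 further: 0% = DMSO-only wells and 100% = 3 µM delta7-dafachronic acid wells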
DAX1 inh-2: NR0B1 (DAX1) inhibition. hit rate 0.99% among 340,000. inhibition, % at 6.75 µM. AID 504766. HEK293 Gal4-DAX1 luciferase reporter, luminescence;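 active means inhibition above the mean over all tested compounds plus 3 SD, cut at about 4.2% in these data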;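 further: 0% = DAX1-transfected cells with DMSO and 100% = empty-vector control cells with DMSO; inhibition shows as a rise in luminescence from relieved DAX1 repression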
Target sequence (P51843 207-470 limits assumed): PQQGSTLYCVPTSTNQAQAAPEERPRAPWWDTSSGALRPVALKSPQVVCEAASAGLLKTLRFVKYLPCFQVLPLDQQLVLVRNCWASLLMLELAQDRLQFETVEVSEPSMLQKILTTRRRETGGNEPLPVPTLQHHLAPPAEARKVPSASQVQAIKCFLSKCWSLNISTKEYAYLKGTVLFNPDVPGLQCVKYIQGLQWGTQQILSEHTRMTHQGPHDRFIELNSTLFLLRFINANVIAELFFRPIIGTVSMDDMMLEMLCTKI
hcDAF-12 act: activators of H. contortus DAF-12 nuclear receptor | HEK293 hcDAF-12 lit1-tk-luc reporter, luminescence; 0% DMSO, 100% Δ7-dafachronic acid | activation, % at 6.8 µM | hit rate 1.4% among 370,000 | AID 652067;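 active means activation above the mean of all tested compounds plus 3 SD, cut at about 5.5% in these data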;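 further: 100% = response to 3 µM Δ7-dafachronic acid high control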
* hit, by the source's call; · = no result shown.

SMILES	DAX1 inh-1	hgDAF-12 ag	ssDAF-12 act	DAX1 inh-2	hcDAF-12 act
CCCCCCCCN1C(=O)[C@@H](CC(=O)N2CCSCC2)C[C@@]2(C(=O)OC)C1=C[C@H](C(C)(C)C)O[C@@H]2C	-1	1	-1	·	0
COc1ccc(NS(=O)(=O)c2cccc(C(=O)NCC(c3ccc(OC)cc3)N3CCCC3)c2)cc1 (configuration not stated)	4.2*	4	-1	1	0
Cc1ccccc1CN1CCCCC(NC(=O)C2CCC2)C1=O (configuration not stated)	0	-1	1.9*	·	1
Cn1nc(C(F)(F)F)cc1-c1ccc(S(N)(=O)=O)s1	0	2	-1	5.1*	-1
O=C(O)/C=C/C(=O)NNc1ncnc2ccccc12	0	1	0	1	1
CC(=O)c1ccc(NC(=O)CN2c3cccc4cccc(c34)S2(=O)=O)cc1	-3	4	-1	6.0*	2
CCCC#Cc1ccc(CC[C@H]2O[C@H]3CC[C@H](CO)O[C@H]3C[C@H]2NC(=O)CN2CCOCC2)cc1	-1	-5	-2	·	-4
c1ccc(CNc2ncnc3c2cnn3-c2ccccc2)cc1	1	7	-2	0	-1
COc1ccc2[nH]c3c(c2c1)CCN[C@]31C(=O)N(Cc2cn(Cc3ccccc3)nn2)c2ccccc21	0	3	0	·	-1
O=C(O)CSC1CC(=O)N(c2ccc(F)cc2)C1=O (configuration not stated)	1	2	-1	0	-1
COc1ccccc1CC(=O)NC1CCCc2ccccc21 (configuration not stated)	0	1	-1	1	-1
O=C(COc1ccccc1)OCC(=O)c1c[nH]c2ccccc12	-1	1	0	0	4
COCCNC(=O)/C(C#N)=C/c1ccc(OCc2ccccc2)cc1	0	2	-1	-1	0
Cc1ccccc1C(=O)NC1CCCCN(C)C1=O (configuration not stated)	1	-3	-1	·	0
COc1ccc(C(CNC(=O)c2ccc(NS(=O)(=O)c3ccc(F)c(C)c3)cc2)N2CCCC2)cc1 (configuration not stated)	3	-1	0	1	0
COc1ccc(-c2nc3c4ccccc4ccn3c2Cc2ccccc2C(F)(F)F)cc1OC	-3	4	0	·	3
COc1ccc(C2c3ccc4ccccc4c3Oc3ncn(CCCO)c(=N)c32)cc1OC (configuration not stated)	0	-2	-1	4.8*	-3
O=C(Cc1noc2ccccc12)Nc1ccccn1	1	11*	0	4	2
CCCCC[C@H](C)N1C[C@@H](COCc2ccccc2)Oc2cc(N3CCC[C@H]3COC)ccc2S1(=O)=O	0	2	0	·	0
Cc1cccc2nc(=S)n(C(=O)c3ccco3)n12	3	13*	0	4.6*	3
CC(C)S(=O)(=O)c1csc(C(=O)Nc2ccc(F)cc2)c1N	3	9	1.3*	2	4
CC1NC(=O)c2cc3ccccc3cc2-n2c1nc1ccc(F)cc1c2=O (configuration not stated)	0	2	0	1	6.2*
O=C(C[n+]1ccc2ccccc2c1)c1ccccc1	1	9	1	4.8*	4
COc1cccc(/C=N/NC(=O)c2c(C)nc3ccc(Br)cn23)c1	2	3	-1	6.4*	0
O[C@@H](Cc1ccccc1)[C@@H](/C=C/c1ccccc1)N(Cc1ccccc1)Cc1ccccc1	1	3	0	·	0
SMILES	DAX1 inh-1	hgDAF-12 ag	ssDAF-12 act	DAX1 inh-2	hcDAF-12 act
Cc1nc(Nc2ccc(C(=O)O)cc2)nc(Nc2ccc(C(=O)O)cc2)c1[N+](=O)[O-]	0	-1	-2	0	0
O=C(Nc1ccncc1)c1cccc(S(=O)(=O)N2CCc3ccccc32)c1	-7	-6	-2	-4	-4
CC(=O)NC(C)C12CC3CC(CC(CC(=O)O)(C3)C1)C2 (configuration not stated)	0	1	-1	4.4*	-1
O=C(NCc1cccs1)C1CCCN(S(=O)(=O)c2cccc3ccccc23)C1 (configuration not stated)	0	-2	-2	·	1
COc1ccc(C(=O)OCCc2sc[n+](CC(=O)c3ccccc3)c2C)cc1	-1	2	-2	4.5*	0
CNc1nc(N)c([N+](=O)[O-])c(NCC2CCCO2)n1 (configuration not stated)	0	0	-1	5.2*	-2
O=C(NCc1ccccc1)[C@@H]1CCCN1C(=O)[C@H]1CCCN1C(=O)c1cc(F)cc(F)c1	-1	-1	0	·	2
COC(=O)[C@]12C[C@H](CC(=O)N3CCSCC3)C(=O)N(CCc3ccc(OC)c(OC)c3)C1=C[C@H](COCc1ccccc1)O[C@@H]2C	-2	-2	-1	·	-2
CC(C)CN1CCN(Cc2c[nH]c3ccccc23)CC1CCO (configuration not stated)	0	1	1	-1	3
CNc1nc(N)c([N+](=O)[O-])c(Nc2cccc(Br)c2)n1	·	-1	-1	·	1
Clc1ccc(/C=N/Nc2ncnc3nc[nH]c23)cc1	2	3	-2	4.9*	-1
CCOC(=O)c1c(C)nc2sc3c(=O)n(-c4ccc(C(C)=O)cc4)nnc3c2c1-c1ccc(OC)cc1	-1	1	-2	0	7.0*
CCc1ccc(NC(=O)c2noc3c2CCc2ccccc2-3)cc1	0	2	0	2	-1
O=C(C(=O)N1CCC(CNS(=O)(=O)c2ccc(C(F)(F)F)cc2)CC1)c1cc2ccccc2o1	-1	-1	0	·	-1
COC(=O)[C@]12C[C@H](CC(=O)NCCC(C)C)C(=O)N(Cc3cccc4ccccc34)C1=C[C@H](COCc1ccccc1)O[C@@H]2C	-1	-1	-1	·	-2
O=C(C[n+]1ccc2ccccc2c1)c1ccc(NC(=O)c2ccccc2)cc1	-1	-3	1	-3	2
Clc1cccc(-c2nc3c4ccccc4ccn3c2Cc2ccccc2)c1	0	2	1	·	5
COc1cc2ccc(=O)oc2cc1OCC(O)C(C)(C)O (configuration not stated)	0	1	-2	3	-1
COc1cc(O)c([C@@H](CC(=O)N2CC(C)CC(C)C2)c2ccc3c(c2)OCO3)c(OC)c1 (some centres not stated)	·	-3	-1	·	3
CC(NC(=O)COC(=O)C1(C)CC1(Cl)Cl)c1ccccc1 (configuration not stated)	3.6*	0	-1	2	-1
Brc1cccc(-c2nc3c4ccccc4ccn3c2Cc2ccsc2)c1	2	5	1.8*	·	4
COc1ccc(CN(C)C(=O)[C@@H](Cc2ccccc2)NC(=O)[C@H]2O[C@@H](n3ccc(N)nc3=O)[C@H](O)[C@@H]2O)cc1OC	1	0	-1	·	0
S=C(NN=C(C1CC1)C1CC1)Nc1ccccc1	1	10	-1	6.8*	-1
Cc1ccsc1/C=C(\C#N)C(=O)Nc1c(C)n(C)n(-c2ccccc2)c1=O	1	0	-2	4.8*	0
Cc1cc(C(=O)CSc2nc3ccccc3[nH]2)c(C)n1C	3.7*	11*	1.1*	1	6
